Test results: PubChem BioAssay (Tox21)
Values joined by “and” are separate entries in the source; they are usually repeats but may differ in a detail not shown here. Equal values may be shown once. Results filed as inconclusive are left out. A call without a number means that no potency is given here. The source holds several records for some structures; these can differ, active in one and inactive in another. Active and inactive are the calls of the source. The call rests on the fitted dose curve.

Columns and labels:
[1] = biological target: Acetylcholinesterase (Homo sapiens) (UniProt P22303); assay: Acetylcholinesterase (AChE) small molecule antagonists: colormetric cell-based qHTS assay (AID 1347395); further: nearly all actives have a fitted effect of over 30% in size; further: potency means the concentration at half of the fitted maximal effect
Acetylcholinesterase (Homo sapiens), sequence (P22303 whole entry, looked up): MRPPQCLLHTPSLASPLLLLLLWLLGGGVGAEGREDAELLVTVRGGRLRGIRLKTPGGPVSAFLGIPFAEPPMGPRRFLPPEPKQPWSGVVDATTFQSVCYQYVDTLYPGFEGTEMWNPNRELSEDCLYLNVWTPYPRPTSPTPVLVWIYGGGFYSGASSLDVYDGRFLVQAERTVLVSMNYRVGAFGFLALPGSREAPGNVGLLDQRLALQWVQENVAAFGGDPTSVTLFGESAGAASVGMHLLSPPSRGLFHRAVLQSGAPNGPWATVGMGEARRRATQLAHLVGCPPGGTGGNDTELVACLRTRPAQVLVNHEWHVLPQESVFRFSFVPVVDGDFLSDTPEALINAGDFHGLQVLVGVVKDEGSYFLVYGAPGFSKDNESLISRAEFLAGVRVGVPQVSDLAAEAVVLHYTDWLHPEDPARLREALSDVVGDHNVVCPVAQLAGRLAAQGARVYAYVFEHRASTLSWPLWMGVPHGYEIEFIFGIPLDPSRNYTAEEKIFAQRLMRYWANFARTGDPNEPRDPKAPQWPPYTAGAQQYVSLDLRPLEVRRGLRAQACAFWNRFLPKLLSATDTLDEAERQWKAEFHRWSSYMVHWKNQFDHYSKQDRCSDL
Outline: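 Colorimetric readout: DTNB quantifies thiocholine from acetylthiocholine hydrolysed by endogenous AChE of SH-SY5Y cells (2,000/well, plated overnight). Compound pretreatment 30 min, substrate incubation 90 min, both 37 C.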

[2] = biological target: Acetylcholinesterase (Homo sapiens) (UniProt P22303); assay: Acetylcholinesterase (AChE) small molecule antagonists: enzyme-based qHTS assay (AID 1347397); details: Potency: AChE enzyme activity inhibition; outcome: AChE enzyme activity inhibition; further: nearly all actives have a fitted effect of over 55% in size; further: potency means the concentration at half of the fitted maximal effect
Outline: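 rhAChE 50 mU/mL (dispensed) + cpd or DMSO, 30 min RT; add DTNB/acetylthiocholine cocktail, 10 min RT; colorimetric thiocholine readout. qHTS, 1536-well format.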

[3] = biological target: Acetylcholinesterase (Homo sapiens) (UniProt P22303); assay: Acetylcholinesterase (AChE) small molecule antagonists: fluorescence cell-based qHTS assay (AID 1347398); details: Potency: AChE activity; outcome: AChE activity; further: nearly all actives have a fitted effect of over 50% in size; further: potency means the concentration at half of the fitted maximal effect
Outline: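 Read-out is Thiolite Green fluorescence at Ex/Em = 490/520 nm, formed by reaction with thiocholine released when cellular AChE in SH-SY5Y cells hydrolyzes acetylthiocholine. Compounds were preincubated 30 min at 37 C before substrate.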

[4] = biological target: Acetylcholinesterase (Homo sapiens) (UniProt P22303); assay: Acetylcholinesterase (AChE) small molecule antagonists: enzyme-based qHTS assay with human liver microsomes (AID 1347399); details: Potency: qHTS inhibition; outcome: qHTS inhibition; further: nearly all actives have a fitted effect of over 60% in size
Outline: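 Recombinant human AChE (50 mU/mL in the enzyme mix) and human liver microsomes (0.25 mg/mL final) were preincubated with compound and NADPH (0.25 mg/mL final) for 30 min at 37 C. Acetylthiocholine/DTNB was then added; thiocholine was read colorimetrically after 10 min at room temperature.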

| SMILES | Potency [1] | Potency [2] | Potency [3] | Potency [4] | activity, negative = inhibition [1] | activity change, negative = inhibition [2] | activity change, negative = inhibition [3] | activity change, negative = inhibition [4] |
| --- | --- | --- | --- | --- | --- | --- | --- | --- |
| CCCCCCCCCCCCCC[N+](C)(C)Cc1ccccc1 | 64.3 µM (active) and inactive | 64.3 µM (active) | 36.2 µM (active) and 30.9 µM (active) and 15.8 mM (active) | inactive |  |  |  |  |
| BrC(Br)C(Br)Br | inactive | inactive | inactive | inactive |  |  |  |  |
| CC(C)C1=CC2=CC[C@@H]3[C@](C)(CCC[C@@]3(C)C(=O)O)[C@H]2CC1 | inactive | inactive | inactive | inactive |  |  |  |  |
| Nc1cc([N+](=O)[O-])ccc1C(=O)O | inactive | inactive | inactive | inactive |  |  |  |  |
| O=S(=O)(O)c1cc(Cl)c(Cl)cc1Cl | inactive | inactive | inactive | inactive |  |  |  |  |
| Oc1ccc(O)cc1 | inactive | inactive | inactive | inactive |  |  |  |  |
| O=C(c1ccccc1O)c1ccccc1O | inactive | inactive | inactive | inactive |  |  |  |  |
| CC(C)CCCCCCc1ccc(O)cc1 | inactive | inactive | inactive | inactive |  |  |  |  |
| CC(=O)OC/C=C(C)/C=C/C=C(C)/C=C/C1=C(C)CCCC1(C)C | inactive | inactive | inactive | inactive |  |  |  |  |
| C=CC(C)CCCC(C)(C)O (stereo not given) | inactive and 28.3 µM (active) | inactive and 25.2 µM (active) | inactive and 22.4 µM (active) | inactive |  |  |  |  |
| O=C1c2ccccc2C(=O)C1c1ccc2ccccc2n1 | inactive | inactive | inactive | inactive |  |  |  |  |
| CC(C)=CCC[C@@](C)(O)[C@H]1CC=C(C)CC1 | inactive | inactive | inactive | inactive |  |  |  |  |
| Nc1ccc(O)c(N)c1 | inactive | inactive | inactive | inactive |  |  |  |  |
| C[C@@H](Oc1ccc(CNC(=O)c2cccnc2Oc2ccc3c(c2)OCO3)c(F)c1)C(=O)O | inactive | inactive | inactive | inactive |  |  |  |  |
| CC(C)CCCC(C)CCCC(C)CCCCC(C)CCCC(C)CCCC(C)C (stereo not given) | inactive | inactive | inactive | inactive |  |  |  |  |
| CCS(=O)(=O)CCn1c([N+](=O)[O-])cnc1C | inactive | inactive | inactive | inactive |  |  |  |  |
| COS(C)(=O)=O | inactive | inactive | inactive | inactive |  |  |  |  |
| O=Cc1ccc(Cl)cc1 | inactive | inactive | inactive | inactive |  |  |  |  |
| NC(=O)CC[C@@H]1NC(=O)[C@H](Cc2ccccc2)NC(=O)[C@H](Cc2ccc(O)cc2)NC(=O)CCSSC[C@@H](C(=O)N2CCC[C@H]2C(=O)N[C@@H](CCCN=C(N)N)C(=O)NCC(N)=O)NC(=O)[C@H](CC(N)=O)NC1=O | inactive | inactive | inactive | inactive |  |  |  |  |
| CCOC(=O)[C@H](CCc1ccccc1)N[C@@H](C)C(=O)N1CCC[C@H]1C(=O)O | inactive | inactive | inactive | inactive |  |  |  |  |

| SMILES | Potency [1] | Potency [2] | Potency [3] | Potency [4] | activity, negative = inhibition [1] | activity change, negative = inhibition [2] | activity change, negative = inhibition [3] | activity change, negative = inhibition [4] |
| --- | --- | --- | --- | --- | --- | --- | --- | --- |
| O=C1CCCCCCCCCCC1 | inactive | inactive | inactive | inactive |  |  |  |  |
| CCO[Si](CCCNC(N)=O)(OCC)OCC | inactive | inactive | inactive | inactive |  |  |  |  |
| CSc1cnccn1 | inactive | inactive | inactive | inactive |  |  |  |  |
| CC(=O)CCC=C(C)C | inactive | inactive | inactive | inactive |  |  |  |  |
| O=C1CCCCCCCCCCCCCC1 | inactive | inactive | inactive | inactive |  |  |  |  |
| CC(CN(CCN(CC(C)OCCO)CC(C)OCCO)CC(C)OCCO)OCCO (stereo not given) | inactive | inactive | inactive | inactive |  |  |  |  |
| CCN(CC)CC(=O)Nc1c(C)cccc1C(=O)OC | inactive | inactive | inactive | inactive |  |  |  |  |
| COC(=O)C1=C(C)NC(C)=C(C(=O)OCCc2ccc(N3CCN(C(c4ccccc4)c4ccccc4)CC3)cc2)C1c1cccc([N+](=O)[O-])c1 (stereo not given) | inactive | inactive | inactive | inactive |  |  |  |  |
| CCCOC(=O)c1ccccc1 | inactive | inactive | inactive | inactive |  |  |  |  |
| CC1=C(Br)C(=O)C(Br)=C/C1=C(/c1ccccc1S(=O)(=O)O)c1cc(Br)c(O)c(Br)c1C | inactive | inactive | inactive | inactive |  |  |  |  |
| O=c1c2ccccc2oc2ccccc12 | inactive | inactive | inactive | inactive |  |  |  |  |
| O=C(O)c1ccc(Cl)cc1Cl | inactive | inactive | inactive | inactive |  |  |  |  |
| Oc1ccccc1-c1nnco1 | inactive | inactive | inactive | inactive |  |  |  |  |
| Cc1ccc(C(C)C)cc2c(C)ccc1-2 | inactive | inactive | inactive | inactive |  |  |  |  |
| CCOCOCC | inactive | inactive | inactive | inactive |  |  |  |  |
| Nc1c(Cl)cc(Cl)cc1Cl | inactive | inactive | inactive | inactive |  |  |  |  |
| Cc1ccc([N+](=O)[O-])cc1S(=O)(=O)O | inactive | inactive | inactive | inactive |  |  |  |  |
| CC(C)C[C@H](NC(=O)[C@H](CCc1ccccc1)NC(=O)CN1CCOCC1)C(=O)N[C@@H](Cc1ccccc1)C(=O)N[C@@H](CC(C)C)C(=O)[C@@]1(C)CO1 | inactive | inactive | inactive | inactive |  |  |  |  |
| CC1CCCC(=O)C1=O (stereo not given) | inactive | inactive | inactive | inactive |  |  |  |  |
| Cc1ncc(CO)c(CN)c1O | inactive | inactive | inactive | inactive |  |  |  |  |

| SMILES | Potency [1] | Potency [2] | Potency [3] | Potency [4] | activity, negative = inhibition [1] | activity change, negative = inhibition [2] | activity change, negative = inhibition [3] | activity change, negative = inhibition [4] |
| --- | --- | --- | --- | --- | --- | --- | --- | --- |
| CCCCCCCC=O | inactive | inactive | inactive | inactive |  |  |  |  |
| COc1cccc2sc(N)nc12 | inactive | inactive | inactive | inactive |  |  |  |  |
| CC(=O)Nc1ccc(/C=N/NC(N)=S)cc1 | inactive | inactive | inactive | inactive |  |  |  |  |
| FC(F)(F)/C(=N\OCC1OCCO1)c1ccc(Cl)cc1 | inactive | inactive | inactive | inactive |  |  |  |  |
| O=C(C(=O)c1ccc(Br)cc1)c1ccc(Br)cc1 |  |  |  |  | 1.28% [at 23.6 µM] (inactive) | 1.82% [at 23.6 µM] (inactive) | -2.19% [at 23.8 µM] (inactive) | -3.65% [at 23.6 µM] (inactive) |
| NC(N)=S | inactive | inactive | inactive | inactive |  |  |  |  |
| [O-][n+]1ccccc1SSc1cccc[n+]1[O-] |  |  | 12 µM (active) |  | -9.35% [at 23.6 µM] (inactive) | -9.5% [at 23.6 µM] (inactive) |  | -15.2% [at 23.6 µM] (inactive) |
| [Cl][Bi]([Cl])([c]1ccccc1)([c]1ccccc1)[c]1ccccc1 | inactive | inactive | inactive | inactive |  |  |  |  |
| Cc1cc(C)c(N)c(Cl)c1 | inactive | inactive | inactive | inactive |  |  |  |  |
| COc1nc(N)nc2nc[nH]c12 | inactive | inactive | inactive | inactive |  |  |  |  |
| CC(=O)c1ccc2ccc3ccccc3c2c1 | inactive | inactive | inactive | inactive |  |  |  |  |
| CCOC(=O)N1CCC(n2c(=O)[nH]c3cc(Cl)ccc32)CC1 | inactive | inactive | inactive | inactive |  |  |  |  |
| CCCCC(CC)COC(=O)COc1ccc(Cl)cc1Cl (stereo not given) | inactive | inactive | inactive | inactive |  |  |  |  |
| O=C=Nc1cccc(C(F)(F)F)c1 | inactive | inactive | inactive | inactive |  |  |  |  |
| C[C@@H](CN1CC(=O)NC(=O)C1)N1CC(=O)NC(=O)C1 | inactive | inactive | inactive | inactive |  |  |  |  |
| CCCCOCCOCCSC#N | inactive | inactive | inactive | inactive |  |  |  |  |
| CN(C)[C@@H]1C(=O)C(C(N)=O)=C(O)[C@@]2(O)C(=O)C3=C(O)c4c(O)cccc4C[C@H]3C[C@@H]12 | inactive | inactive | inactive | inactive |  |  |  |  |
| CCCCCCC(O)CCCCCCCCCCC(=O)OC (stereo not given) | inactive | inactive | inactive | inactive |  |  |  |  |
| OCc1ccccc1O | inactive | inactive | inactive | inactive |  |  |  |  |
| COC(=O)[C@@H]1CC2=CC(=O)CC[C@]2(C)[C@@]23O[C@@H]2C[C@@]2(C)[C@@H](CC[C@@]24CCC(=O)O4)[C@H]13 | inactive | inactive | inactive | inactive |  |  |  |  |
